Experimental findings from PMC8384837, “Expanding the binding specificity for RNA recognition by a PUF domain” are described below.

What all share (assay): yeast three-hybrid, YBZ-1, SC-Leu-His + 0.5 mM 3-AT, 4 days
Common to all, as to details: tags: N-Gal4 AD-HA kept; label: inside an RPR1-promoter hybrid RNA with tandem MS2 sites; ssRNA

For assay [1], the target named is T1, PUM1 PUF domain R6-VWT (Homo sapiens, UniProt Q14671 828-1176, N1043V;Y1044W;Q1047T).
T1 sequence: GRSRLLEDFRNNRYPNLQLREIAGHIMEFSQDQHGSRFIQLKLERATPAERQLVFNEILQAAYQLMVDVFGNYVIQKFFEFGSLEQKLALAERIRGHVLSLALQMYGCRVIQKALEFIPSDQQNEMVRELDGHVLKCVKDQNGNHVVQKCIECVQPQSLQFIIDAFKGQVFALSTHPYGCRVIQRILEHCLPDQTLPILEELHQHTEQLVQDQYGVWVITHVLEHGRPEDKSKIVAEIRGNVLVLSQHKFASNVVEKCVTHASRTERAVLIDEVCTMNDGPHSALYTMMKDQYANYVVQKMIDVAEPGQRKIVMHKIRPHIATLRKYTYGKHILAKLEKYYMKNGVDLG
In short, it runs like this: (§1)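 Repeat regions from input (SC-Leu) and selection (SC-Leu-His + 0.5 mM 3-AT) plates were PCR-amplified and Illumina-sequenced after four days of growth. The cells were strain YBZ-1 with a LexA–MS2 coat fusion and a HIS3 reporter, co-expressing Pumilio-1 PUF domain libraries and matching RNA elements from a centromeric plasmid. The interaction score is the log change in variant frequency from input to selection, taken in log2 with a pseudocount of 1 for absent variants.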

In assay [2] the target is T2, PUM1 PUF domain R6-IFT (Homo sapiens, UniProt Q14671 828-1176, N1043I;Y1044F;Q1047T).
T2 sequence: T1 sequence with V216I, W217F
In outline: as §1

The target of assay [3] is T3, PUM1 PUF domain R6-EWL (Homo sapiens, UniProt Q14671 828-1176, N1043E;Y1044W;Q1047L).
T3 sequence: T1 sequence with V216E, T220L
In outline:
as §1

For assay [4], the target named is PUM1 PUF domain R1-RLQ (Homo sapiens, UniProt Q14671 828-1176, S863R;R864L). In outline:
as §1

In assay [5] the target is PUM1 PUF domain R3-YYG (Homo sapiens, UniProt Q14671 828-1176, C935Y;R936Y;Q939G). In outline: as §1
Assay [6] has as its target PUM1 PUF domain R5-RRG (Homo sapiens, UniProt Q14671 828-1176, C1007R;Q1011G). In short, it runs like this:
as §1

In assay [7] the target is PUM1 PUF domain R5-SHL (Homo sapiens, UniProt Q14671 828-1176, C1007S;R1008H;Q1011L). In outline:
as §1

The target of assay [8] is PUM1 PUF domain R2-LFI (Homo sapiens, UniProt Q14671 828-1176, N899L;Y900F;Q903I). In short, it runs like this: as §1
The target in assay [9] is PUM1 PUF domain R5-RKP (Homo sapiens, UniProt Q14671 828-1176, C1007R;R1008K;Q1011P). In outline: as §1
Assay [10] addresses PUM1 PUF domain R5-RCK (Homo sapiens, UniProt Q14671 828-1176, C1007R;R1008C;Q1011K). In outline: as §1

Changes are numbered by the printed parent chain.

As for “GGCUAGAACUAGUGGAUCCCCCGGCGCCCGGCGGCUCGAGCCCGGGUAAGUGAAAAUAGUCUGCAUGCCGCCGGGCGCCAUGCCUGCAGGUCGACUCUAGAAAACAUG”, the binding signal in assay [1] was 6.13 log2 enrichment (interaction score); in assay [2], 4.79 log2 enrichment (interaction score); in assay [3], 7.27 log2 enrichment (interaction score).
With “GGCUAGAACUAGUGGAUCCCCCGGCGCCCGGCGGCUCGAGCCCGGGUAAGUGUAAAUGGUCUGCAUGCCGCCGGGCGCCAUGCCUGCAGGUCGACUCUAGAAAACAUG”, the binding signal in assay [4] is 2.26 log2 enrichment (interaction score).
As for “GGCUAGAACUAGUGGAUCCCCCGGCGCCCGGCGGCUCGAGCCCGGGUAAGUGUAAGUAGUCUGCAUGCCGCCGGGCGCCAUGCCUGCAGGUCGACUCUAGAAAACAUG”, the binding signal in assay [5] was 6.37 log2 enrichment (interaction score).
Regarding “GGCUAGAACUAGUGGAUCCCCCGGCGCCCGGCGGCUCGAGCCCGGGUAAGUGUAAAUAGUCUGCAUGCCGCCGGGCGCCAUGCCUGCAGGUCGACUCUAGAAAACAUG”, the binding signal in [6] was 2.29 log2 enrichment (interaction score); in assay [1] it was 1.67 log2 enrichment (interaction score); in [7], 2.34 log2 enrichment (interaction score); in [5], 4.58 log2 enrichment (interaction score).
“GGCUAGAACUAGUGGAUCCCCCGGCGCCCGGCGGCUCGAGCCCGGGUAAGUGUAAAAAGUCUGCAUGCCGCCGGGCGCCAUGCCUGCAGGUCGACUCUAGAAAACAUG”: the binding signal in assay [8] is 4.64 log2 enrichment (interaction score).
Take “GGCUAGAACUAGUGGAUCCCCCGGCGCCCGGCGGCUCGAGCCCGGGUAAGUGUAAAUCGUCUGCAUGCCGCCGGGCGCCAUGCCUGCAGGUCGACUCUAGAAAACAUG”: the binding signal in assay [4] was 5.58 log2 enrichment (interaction score).
The same measure, in the same setting: to “GGCUAGAACUAGUGGAUCCCCCGGCGCCCGGCGGCUCGAGCCCGGGUAAGUGUAAAUUGUCUGCAUGCCGCCGGGCGCCAUGCCUGCAGGUCGACUCUAGAAAACAUG” belongs 4.94 log2 enrichment (interaction score).
For the sequence “GGCUAGAACUAGUGGAUCCCCCGGCGCCCGGCGGCUCGAGCCCGGGUAAGUGUGAAUAGUCUGCAUGCCGCCGGGCGCCAUGCCUGCAGGUCGACUCUAGAAAACAUG”, the binding signal in assay [6] is 1.66 log2 enrichment (interaction score).
“GGCUAGAACUAGUGGAUCCCCCGGCGCCCGGCGGCUCGAGCCCGGGUAAGUGUCAAUAGUCUGCAUGCCGCCGGGCGCCAUGCCUGCAGGUCGACUCUAGAAAACAUG”: the binding signal in assay [9] was 3.3 log2 enrichment (interaction score); in [6], 4.19 log2 enrichment (interaction score); in assay [10], 4.05 log2 enrichment (interaction score); in assay [7], 0.12 log2 enrichment (interaction score).
“GGCUAGAACUAGUGGAUCCCCCGGCGCCCGGCGGCUCGAGCCCGGGUAAGUGUUAAUAGUCUGCAUGCCGCCGGGCGCCAUGCCUGCAGGUCGACUCUAGAAAACAUG”: the results for the binding signal in [6] and in assay [7] were 4.55 log2 enrichment (interaction score) and 2.85 log2 enrichment (interaction score), respectively.
